Source: PubChem (National Center for Advancing Translational Sciences (NCATS))
RE007 growth inh – qHTS Assay for Inhibitors of the HIV-1 protein Vpr; S. pombe RE007 Vpr strain, BacTiter-Glo ATP luminescence, 24 h; Potency, µM (highest dose often 92.2 µM), actives largely listed as inhibitors; 0.21% of 360,000 active; active = well fitted falling curve with a large enough effect; inconclusive = small, poorly fitted or top-dose-only effect; inactive = no such curve, though single readings can be large or run the other way; also: nearly all actives have a fitted effect of over 50% in size
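Fission yeast strain RE007, carrying one chromosomally integrated HIV-1 vpr copy, was seeded at OD 0.01 in PMG+AL medium with 23 nL pinned compound. After 24 h at 30 °C and 99% humidity, viability was read by BacTiter-Glo luminescence.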
MARV entry inh – qHTS for inhibitors of binding or entry into cells for Marburg Virus | Marburg virus pseudotyped entry inhibition, cell reporter | Potency, µM (titrated, usually from 37.8 µM), usual class: inhibitors | 1.8% of 300,000 active; calls by dose curve; tested in HEK293 cells
FMDV inh – High Throughput Screening for Foot and Mouth Disease Virus Antivirals. FMDV antiviral cell-based qHTS. Potency, µM (titrated, usually from 57.9 µM), most hits filed as inhibitors. 1.2% of 410,000 active. AID 1159524, 2015; calls by dose curve; tested in HEK293T cells; also: read-out not given here; nearly all actives have a fitted effect of over 45% in size
HCV inhibitor – qHTS Assay for Inhibitors of Hepatitis C Virus (HCV); Potency, µM (series often up to 41.8 µM), most hits filed as inhibitors; Huh7.5.1 HCVcc-Cre infection, luciferase reporter, 44 h; 3.4% of 340,000 active
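Cells (1,000/well) were plated 4 h before compound, then infected with HCVcc-Cre virus (~0.5 moi). After 44 h further culture, infection was read as luciferase luminescence following a 15 min substrate incubation at room temperature.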
Sm TGR inh – qHTS Assay for the Inhibitors of Schistosoma Mansoni Peroxiredoxins; purified TGR, DTNB reduction, TNB absorbance 405 nm; Schistosoma mansoni thioredoxin glutathione reductase (TGR), Q962Y6; AID 485364, 2010; 3% of 360,000 active; Potency, µM (titrated, usually from 114 µM), actives largely listed as inhibitors; also: nearly all actives have a fitted effect of over 60% in size
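TGR 20 nM + NADPH 100 uM (dispensed conc.), cpd preinc 15 min RT; start with NADPH (500 uM addition) then DTNB (15 mM addition). Kinetic TNB absorbance, 405 nm filter. Four-parameter Hill fit across titration.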
Lassa entry inh – qHTS for Inhibitors of binding or entry into cells for Lassa Virus. Lassa virus pseudotype entry inhibition, cell reporter. Potency, µM (top dose mostly 37.9 µM), usual class: inhibitors. 1.2% of 300,000 active; calls by dose curve; tested in HEK293 cells; also: nearly all actives have a fitted effect of over 50% in size
Each line names hits and unclear results; the compound was inactive in the other large screens. Compounds with a hit are over-represented: about 7.2% of the library has one in this group of screens. Unless noted, calls follow the shape of the dose curve; as a rule, active = well fitted curve in the direction sought with a large enough effect; inconclusive = small, poorly fitted or top-dose-only effect, or another doubt; inactive = no such curve, though single readings can be large; an effect the other way counts as inactive or inconclusive.

COc1ccccc1-c1noc(-c2ccc(N3CCN(c4ccccc4)CC3)c([N+](=O)[O-])c2)n1	FMDV inh inconclusive (no result: RE007 growth inh, HCV inhibitor)
C[C@]12CCC(=O)C=C1CCC1C2C(O)C[C@]2(C)C1CC[C@]2(O)C(=O)COC(=O)CCC(=O)O (some centres undefined)	none (no result: RE007 growth inh, MARV entry inh, HCV inhibitor, Sm TGR inh, Lassa entry inh)
CN1/C(=C\C=C2C(=O)NC(=S)NC2=O)C(C)(C)c2ccccc21	MARV entry inh inconclusive
Oc1cccc(Nc2cc(-c3ccccc3)ncn2)c1	none (no result: RE007 growth inh, HCV inhibitor)
Cc1ccc(CS(=O)(=O)c2ncc(Cl)c(C(=O)Nc3nnc(C(C)C)s3)n2)cc1	MARV entry inh inconclusive, FMDV inh 11µM, HCV inhibitor inconclusive, Sm TGR inh 18µM, Lassa entry inh inconclusive
CC(=O)Nc1ccccc1OCC(=O)c1cc(C)n(Cc2cccs2)c1C	MARV entry inh inconclusive, FMDV inh inconclusive, HCV inhibitor inconclusive
CCOC(=O)c1c(C)[nH]c(C)c1S(=O)(=O)NCC(=O)Nc1cccc(C#N)c1	none (no result: RE007 growth inh, MARV entry inh, HCV inhibitor)
Cc1cc(C(=O)NC2CCCc3c2cnn3-c2ccc(C(C)(C)C)cc2)nn1C (centres undefined)	MARV entry inh inconclusive, FMDV inh inconclusive, HCV inhibitor 7.1µM, Lassa entry inh inconclusive
O=C(NCCc1csc(-c2ccccc2)n1)c1ccco1	none (no result: MARV entry inh, Lassa entry inh)
CCCCOc1ccc(C(=O)NCC(c2ccc(Cl)cc2)N2CCOCC2)cc1 (centres undefined)	Lassa entry inh inconclusive (no result: RE007 growth inh, HCV inhibitor)
CCOc1cc(/C=C2\N=C(C)OC2=O)cc(Br)c1OCC(=O)OC	MARV entry inh inconclusive, Sm TGR inh 25.1µM, Lassa entry inh inconclusive (no result: FMDV inh)
CCOC(=O)c1c(-n2cnnn2)sc2c1CCCC2	none (no result: MARV entry inh, Lassa entry inh)
CCCN1C(=O)CC(c2ccco2)Sc2ccccc21 (centres undefined)	Sm TGR inh 14µM
Cc1ccc(CNC(=O)c2nn(-c3ccc(Cl)cc3)nc2CO)cc1	Lassa entry inh inconclusive (no result: RE007 growth inh, HCV inhibitor)
CC(C)COc1cccc(C(=O)Nc2ccc(CN3CCOCC3)cc2)c1	MARV entry inh inconclusive, HCV inhibitor 3.2µM, Lassa entry inh inconclusive
O=C(O)CN1C(=O)c2cccc3c(Br)ccc1c23	none
O=C(CCNC(=O)c1ccc([N+](=O)[O-])cc1)Nc1cccc(S(=O)(=O)N2CCCCCC2)c1	FMDV inh inconclusive (no result: MARV entry inh, Lassa entry inh)
Cc1oc(-c2ccc3c(c2)OCCO3)cc1C(=O)NCC(=O)O	MARV entry inh inconclusive, FMDV inh 28.2µM, Lassa entry inh inconclusive
NC(=O)c1sc2nc3c(c(-c4ccco4)c2c1N)CCC3	HCV inhibitor 22.4µM (no result: FMDV inh)
COC(=O)CC=C[C@@H](C)[C@@H](C=NO[C@@H](C)c1cn([C@H](CO)Cc2ccccc2)nn1)NS(=O)(=O)c1ccc(C)cc1	none (no result: RE007 growth inh, FMDV inh, HCV inhibitor, Sm TGR inh)
COC(=O)CN1C(=O)[C@H]2[C@@H](c3ccc(C)o3)N3C(=O)CN(Cc4ccc(-c5ccccc5)cc4)C(=O)[C@@]3(C)[C@H]2C1=O	Sm TGR inh 10µM (no result: MARV entry inh, Lassa entry inh)
C/C(CC(=O)Nc1ccc(Cl)c(C(F)(F)F)c1)=N\NC(N)=S	MARV entry inh inconclusive, HCV inhibitor 6.31µM, Sm TGR inh inconclusive, Lassa entry inh inconclusive
CCc1ccc(CC2S/C(=C(\C#N)C(C)=O)NC2=O)cc1 (centres undefined)	MARV entry inh inconclusive, Lassa entry inh 5.8µM
Clc1ccc(CN2CCSCC2)c(Cl)c1	Sm TGR inh inconclusive
Cc1ccc2occ(CN3CCN(Cc4ccccc4)CC3)c(=O)c2c1	none (no result: RE007 growth inh, FMDV inh, HCV inhibitor, Lassa entry inh)
O=C(c1ccco1)N1CCN(C(=O)c2ccc(CS(=O)c3ccc(Cl)cc3)o2)CC1 (centres undefined)	Sm TGR inh 40µM (no result: MARV entry inh, Lassa entry inh)
CCN(C[C@H]1N[C@@](Cc2ccccc2)(C(=O)OC)[C@H]2C(=O)N(Cc3ccccc3)C(=O)[C@@H]12)S(=O)(=O)c1ccccc1	HCV inhibitor inconclusive (no result: MARV entry inh, Sm TGR inh, Lassa entry inh)
Cc1cc2nc(-c3ccc(SCC(=O)N4CCN(C(=O)c5ccco5)CC4)nc3)[nH]c2cc1C	MARV entry inh inconclusive, HCV inhibitor inconclusive, Sm TGR inh 10µM
O=C(CCl)NNC(=O)c1c(O)c2ccccc2[nH]c1=O	FMDV inh inconclusive, Sm TGR inh 14µM
Fc1ccc(-c2nn3ncccc3c2-c2ccnc(Nc3ccc4c(c3)OCCO4)n2)cc1	Lassa entry inh 7.9µM (no result: RE007 growth inh, MARV entry inh, FMDV inh, HCV inhibitor, Sm TGR inh)
NC(=O)c1ccc(N2CCN(S(=O)(=O)c3ccccc3)CC2)c([N+](=O)[O-])c1	FMDV inh 15.8µM, HCV inhibitor 2.82µM, Lassa entry inh 2µM
COC(=O)CN1C(=O)[C@H]2[C@@H](c3ccc(C)o3)N3C(=O)CN(CC4CC4)C(=O)[C@@]3(C)[C@H]2C1=O	Sm TGR inh 16µM (no result: MARV entry inh, Lassa entry inh)
Cc1noc(-c2ccc(N3CCCCC3C)c([N+](=O)[O-])c2)n1 (centres undefined)	none (no result: RE007 growth inh, HCV inhibitor)
CCN(CC(=O)Nc1ccc(Br)cc1)CC(=O)Nc1cc(C)on1	HCV inhibitor inconclusive, Sm TGR inh 50µM
O=C1NC(=S)N/C1=C/c1ccc(-c2c(Br)cc([N+](=O)[O-])cc2Br)o1	HCV inhibitor 8.9µM (no result: RE007 growth inh, FMDV inh, Lassa entry inh)
CCOC(=O)c1cnc(-n2nc(C)cc2C)nc1NC1CCCCC1	MARV entry inh 6.3µM, FMDV inh 10µM, HCV inhibitor 5.6µM, Lassa entry inh inconclusive
O=C1CCC2CCCCC2O1 (centres undefined)	none (no result: RE007 growth inh, FMDV inh, HCV inhibitor, Sm TGR inh, Lassa entry inh)
CCCCC(=NCCc1c(C)[nH]c2ccccc12)C1=C(O)CC(c2ccccc2)CC1=O (centres undefined)	MARV entry inh inconclusive, HCV inhibitor inconclusive, Lassa entry inh 8.9µM
COc1ccc(CCNC(=O)c2cc(Sc3cccc(Cl)c3)nc3ccccc23)cc1OC	FMDV inh inconclusive, Lassa entry inh inconclusive (no result: RE007 growth inh, MARV entry inh, HCV inhibitor)
